From PubChem BioAssay (NCI)
Values joined by “and” are separate entries in the source; they are usually repeats but may differ in a detail not shown here. Identical values can stand only once. This is part of a sample that, as a whole, favours compounds with a hit. Of some 83,000 tested, about 20% had one in any assay.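 Single-concentration screen, 48 h exposure, 96-well plates. Endpoint: percent growth. Below 10 = active.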 Active and inactive are the calls of the source.

system: HL-60(TB) leukemia; test: NCI-60 one-dose screen, 48 h (100 = growth as untreated, 0 = no growth, -100 = all killed); settings: 10 µM unless noted

Structure (SMILES) | growth
COc1cc2ncnc(-n3ncc4cc(NC(=O)Nc5ccc(Cl)c(Cl)c5)ccc43)c2cc1OC | 15.3% (inactive)
COc1ccc(/C=N/C2=C(C#N)C(c3cccc(Cl)c3)c3c(ccc4ccccc34)O2)cc1 (stereo not given) | -18.6% (active)
COc1cc(CNC(=O)CCCCC[P+](c2ccccc2)(c2ccccc2)c2ccccc2)c(OC)c2c1OCO2 | -2.75% (active)
c1ccc(C(Nc2ccccn2)(c2ccccc2)c2ccccc2)cc1 | 90.4% (inactive)
COC(=O)/C(CCC=C(C)C)=C1\[C@@H](OC(C)=O)C[C@@]2(C)[C@H]1CC(=O)N[C@H]1[C@@]3(C)CCNC(=O)[C@@H](C)[C@@H]3CC[C@@]12C | 102% (inactive)
COc1cc2nc(-c3ccc(C(F)(F)F)cc3)cc(OCCCN3CCCCC3)c2cc1OC | 25% (inactive)
C(=C\c1nc2ccccc2s1)/c1ccc(N2CCOCC2)s1 | 24% (inactive)
N#C/C(=C\c1ccc(Br)cc1)n1nnc2cccc(F)c21 | -9.67% (active)
COC(=O)c1ccc2[nH]c(O)c(C(=Nc3ccc(N(C)C(=O)CN4CCN(C)CC4)cc3)c3ccc(C)cc3)c2c1 | -55.7% (active)
O=C(Nc1ccc(-c2nc(-c3cccc(OCCN4CCOCC4)c3)c(-c3ccnc(Br)c3)[nH]2)cc1)c1ccccc1 | -41.2% (active)
Cc1[nH]c(=O)[nH]c(=O)c1Br | 129% (inactive)
C=C(C)[C@@H]1CC[C@]2(C(=O)OC)CC[C@]3(C)[C@H](CC[C@@H]4[C@@]5(C)C/C(=C/NC(N)=S)C(=O)C(C)(C)[C@@H]5CC[C@]43C)[C@@H]12 | 95% (inactive)
O=C1/C(=C/c2ccc(O)cc2)Cc2ccc(Cl)cc21 | 60.1% (inactive)
O=C(/C=C/CN1CCCCC1)Nc1cc2c(Nc3ccc(F)c(Cl)c3F)ncnc2cc1OCCOC(F)F | 17.9% (inactive)
C[C@H](NC(=O)[C@@H](C)N)[C@H](Oc1ccc2c(cnn2-c2ccc(F)cc2)c1)c1ccc2c(c1)OCCO2 | 25.8% (inactive)
c1cnc2c(-c3nc4ccc5[nH]ncc5c4c4c3CCCC4)c[nH]c2c1 | 41.5% (inactive)
c1cc2ccc1CNCCN1CCNCc3ccc(cc3)Oc3ccc(cc3)CNCCN(CCNCc3ccc(cc3)O2)CCNCc2ccc(cc2)Oc2ccc(cc2)CNCC1 | -57.4% (active)
COc1ccc(Nc2nc(SCC(C)C)nc(-c3ccc(F)cc3)c2C#N)cc1 | 38.4% (inactive)
Nc1ccc(O)c(C(=O)O)c1 | 89.4% (inactive) and 104% (inactive) and 106% (inactive)
CC1CCCC(=O)O1 (stereo not given) | 102% (inactive) and 119% (inactive)

Structure (SMILES) | growth
O=C1/C(=C/c2ccccc2Br)COc2ccc(O)c(O)c21 | -9.04% (active)
O=C(NC1CCN(Cc2ccccc2)CC1)c1cc2nc(-c3ccc(Cl)s3)cc(C(F)(F)F)n2n1 | 58.6% (inactive)
NC1=NC(c2ccccc2)N=C(Nc2ccccc2)N1 (stereo not given) | 95.7% (inactive) and 111% (inactive)
O=C1/C(=C/c2ccccc2[N+](=O)[O-])Cc2ccccc21 | 31.7% (inactive) and 63.7% (inactive)
COc1ccc(C(=O)COC(=O)[C@H](C[Se][Se]C[C@H](NC(=O)c2ccc(Br)cc2F)C(=O)OCC(=O)c2ccc(OC)cc2)NC(=O)c2ccc(Br)cc2F)cc1 | 2.8% (active)
Cc1ccc(N(CC2=NCCN2)c2cccc(O)c2)cc1 | 105% (inactive)
O=C(c1ccccc1)C(Cl)C(Cl)c1ccccc1 (stereo not given) | 25.2% (inactive)
COc1ccc2c(c1)sc1nc(-c3ccc(N(C)C)cc3)cn12 | 65.4% (inactive)
Oc1c(CN2CCCCC2)ccc2cccnc12 | 58.3% (inactive) and 18.2% (inactive)
COc1cc(Nc2c(C#N)cnc3cc(OCCCN4CCN(C)CC4)c(OC)cc23)c(Cl)cc1Cl | 6.54% (active)
O=C(Nc1ccc(OCc2nnc(-c3ccccc3)o2)c(F)c1)Nc1ccc(Cl)c(Cl)c1 | 58.5% (inactive)
CCN1C(=O)N(CC)C2C1NN=c1s/c(=C3\C(=O)N(C(C)C)c4ccccc43)c(=O)n12 (stereo not given) | -22.6% (active)
CC1=C(CC(=O)c2cccc([N+](=O)[O-])c2)C(=O)c2ccccc2C1=O | 1.83% (active)
COc1cc(NC(C)CCCN2C(=O)c3ccccc3C2=O)c2ncccc2c1OC (stereo not given) | -96.9% (active)
CCOC(=O)C(=Cc1ccc(Br)cc1)C(=O)OCC | -41.8% (active)
O=[N+]([O-])c1ccc(NS(=O)(=O)c2ccccc2)c2ccccc12 | 21.2% (inactive)
Cc1c(C)c(N2C(=O)C=CC2=O)c(C)c(C)c1N1C(=O)C=CC1=O | 57.5% (inactive)
Cc1ccccc1NC(=O)c1sc2nc(C)c(C(=O)/C=C/c3ccccc3)cc2c1N | 8.8% (active)
COc1cc2c(cc1-c1c(C)noc1C)ncc1nc(C3CCOCC3)n([C@@H](C)COC(F)F)c12 | 24.7% (inactive)
NC(=O)c1cc(Br)cc(Br)c1NS(=O)(=O)c1ccccc1 | 92.6% (inactive)
